Screening results (PubChem BioAssay)
Sampled rows, rich in hits. Any-hit rate of the full collection: about 3.5%.
Anthrax LF prot = anthrax lethal factor protease inhibition; inhibition, % at 10 µM; multiplex microsphere protease cleavage assay, LF; 0.12% of 360,000 active; AID 588501
BJeLR viability = BJeLR cell viability loss | 0.17% of 300,000 active | BJeLR (HRASV12) viability, CellTiter-Glo ATP luminescence, 48 h | inhibition, % (test concentration not listed); in the data active = inhibition above about 50%; inconclusive = no clear call, values can overlap the other calls
BoNT-A LC inh2 = inhibitors of Botulinum neurotoxin A light chain protease; multiplex microsphere protease substrate cleavage, flow cytometry; inhibition, % at 10 µM; 0.17% of 360,000 active; AID 588499
Bead autofluor = counter-screen for toxin protease inhibitors: compound fluorescence | compound autofluorescence counterscreen, microsphere flow cytometry; hits give high values | 3.1% of 360,000 active | fluorescence intensity (test concentration not listed); in the data active = fluorescence intensity above about 16000; inconclusive = no clear call, values can overlap the other calls
BoNT F protease = blocks Botulinum neurotoxin F light chain protease; Multiplex microsphere protease cleavage assay, flow cytometry; inhibition, % at 10 µM; 0.22% of 360,000 active; AID 588497; in the data active = inhibition above about 35%, passing the limit was not always enough; inconclusive = no clear call, values can overlap the other calls
Of the large screens only hits and unclear results are named; the others gave an inactive call. Rule as the data show it, unless noted: active = inhibition above about 30%; inconclusive = no clear call, values can overlap the other calls; inactive = below that.

Cc1ccccc1CN1CC2=C(CCN(Cc3ccccc3)C2=O)N2CCN=C12	none (no result: BJeLR viability)
COc1ccc(C(C(=O)NC2CCCC2)N(C(=O)c2ccoc2C)c2ccc(C)cc2)cc1 (stereo unspecified)	none
CCC(Cc1ccccc1)NC(=O)C1CCN(S(=O)(=O)c2c(C)noc2C)CC1 (stereo unspecified)	none
Cc1ccc(S(=O)(=O)N2CCN(C(=O)N(C)C)CC2)cc1C	none
N#CCSc1nc2ccc(N3CCCCC3)cc2c(=O)n1Cc1ccccc1	Bead autofluor 29809
Cc1ccc2oc3nc(C)c(C(=O)Nc4cccc(C(F)(F)F)c4)cc3c(=O)c2c1	BoNT-A LC inh2 inconclusive, Bead autofluor 22965
CCN(CC(=O)Nc1ccc2c(c1)OCCO2)C(=O)/C=C/c1cccc(Br)c1	none
c1ccc(CNc2ncn[nH]2)cc1	none (no result: BJeLR viability)
O=c1c2ccccc2nc(-c2ccccc2)n1-c1cccnc1	BoNT-A LC inh2 inconclusive, Bead autofluor 22832
C=C1C(=O)OC2CC(C)C3C=CC(=O)C3(C)C(O)C12 (stereo unspecified)	none (no result: BJeLR viability)
CCOC(=O)c1sc(NC(=O)CN(CC(C)C)CC(C)C)c(C(=O)OCC)c1C	Bead autofluor 22136
Cc1cc2cc(C(c3nnnn3Cc3ccccc3)N3CCc4ccccc43)c(=O)[nH]c2cc1C (stereo unspecified)	BoNT-A LC inh2 inconclusive, Bead autofluor 21199
CCc1nnc(NC(=O)CSc2nc3ccccc3s2)s1	none
O=C(NCc1ccc(F)cc1)c1cc(C2CCCCN2C(=O)CCc2ccccc2)on1 (stereo unspecified)	none (no result: BJeLR viability)
CC(=O)Nc1nonc1-c1nc2ccccc2n1Cc1nnc(C)o1	Bead autofluor 22950
CCCCn1c(N)c(Sc2ccc(Cl)cc2)c(=O)[nH]c1=O	Bead autofluor 19647
N#Cc1cc2c(nc1SCC(=O)NCc1ccc3c(c1)OCO3)CCCCC2	Bead autofluor 18758
Cn1c(/C=C/c2ccccc2)nc2ccccc2c1=O	none
CC(C)CC(NC(=O)c1cccs1)c1nnc(SCc2ccc(Cl)c(Cl)c2)n1C (stereo unspecified)	none
Cc1cc(C)nc(NC(=O)/C=C/c2ccccc2Cl)n1	none
CCN1CCN(Cc2c(O)ccc3c2O/C(=C\c2ccccc2)C3=O)CC1	none
CCCOc1ccc(C(=O)OCC(=O)c2c(N)n(C)c(=O)n(C)c2=O)cc1OCC	none
C#CC1(O)CCC2C3CCC4=Cc5oncc5CC4(C)C3CCC21C (stereo unspecified)	none (no result: BJeLR viability)
CCOc1cccc2cc(C(=O)Nc3ccccc3-c3ccccc3)c(=O)oc12	none
O=C1C(Cc2ccc(Br)cc2)SC(=Nc2ccccc2)N1c1ccccc1 (stereo unspecified)	BoNT F protease 35.6
CCOC(=O)c1c(NC(C)=O)sc2c(O)c(Br)cc(Br)c12	none
O=S(=O)(c1ccc(Cl)c(F)c1)N1CCC(c2nc(-c3ccncc3)no2)CC1	Bead autofluor 21243
Cc1cccc(NC(=O)[C@H](Cc2c[nH]c3ccccc23)NC(=O)[C@@H]2Cc3ccccc3CN2)c1	none
CCOC(=O)COc1ccc2c(c1)C(=O)CC1(CCN(C(C)=O)CC1)O2	Bead autofluor 23933
C=CCSc1nnc(-c2ccc(Cl)cc2Cl)o1	Bead autofluor 17125
CC1CC(C)CN(S(=O)(=O)c2ccc(C(=O)NCCCn3ccnc3)cc2)C1 (stereo unspecified)	Anthrax LF prot inconclusive, BJeLR viability 108.9, BoNT-A LC inh2 inconclusive, Bead autofluor inconclusive, BoNT F protease inconclusive
Cc1ccc(/C=C2\SC(=S)N(Cc3ccccc3)C2=O)o1	Anthrax LF prot 36, BoNT-A LC inh2 48 (no result: BJeLR viability)
CC(C)C(=O)Nc1ccc(C(=O)NNC(=O)NC2CCCCC2)cc1	BoNT-A LC inh2 inconclusive, Bead autofluor 17675
CC(C)(CC(=O)O)CC(=O)N1CCN(c2nc3cc(Cl)ccc3s2)CC1	none
CC1(C(=O)NS(=O)(=O)c2ccccc2)CCN1C(=O)CC1CCCCC1 (stereo unspecified)	none (no result: BJeLR viability)
CC(=O)Oc1c(Cl)c(N2CCOCC2)c(OC(C)=O)c2ccccc12	Bead autofluor 17480
CC(C)c1nc2oc3c(NCC4CCCO4)ncnc3c2c2c1COC(C)(C)C2 (stereo unspecified)	Bead autofluor 22704
CCCNC(=O)Nc1ccc2c(c1)N(C)C(=O)c1ccccc1S2	Bead autofluor 16271
COc1cc(C(=O)OCC(=O)NCCC2=CCCCC2)cc(OC)c1OC	none (no result: BJeLR viability)
COC(=O)[C@@]12CCCN1[C@H](c1ccc(-c3ccc(Cl)c(Cl)c3)cc1)[C@H]1C(=O)N(C)C(=O)[C@H]12	none
CSc1ccccc1NC(=O)COC(=O)c1c[nH]c(=O)[nH]c1=O	none
C=C(C=O)CC1CC(O)[C@]2(C)OC3C[C@@H]4OC5C[C@]6(C)O[C@]7(C)CCC8OC9C[C@]%10(C)OC(/C(C)=C\CO)C(O)CC%10OC9CC(C)C8OC7CC6O[C@]5(C)C/C=C\C4OC3CC2O1 (stereo partly specified)	none (no result: BJeLR viability)
O=C(c1cccs1)N1CCN(C2CCN(Cc3ccccc3)CC2)CC1	none
O=C(c1cccnc1)N1CCN(S(=O)(=O)c2ccc(Cl)cc2)CC1	none
CC(=O)NCCNC(=O)c1ccc(CSc2nc3ccccc3s2)cc1	none
Oc1ccc(C[C@H]2CNC(=S)N2CC2CCCN2C[C@H](Cc2ccccc2)N2C[C@H](Cc3ccc(O)cc3)N(CC3CCCCC3)C2=S)cc1 (stereo partly specified)	none (no result: BJeLR viability)
O=C(Cn1c(C(F)(F)F)nc2ccccc21)NCCN1CCCC1	Bead autofluor 22679 (no result: BJeLR viability)
COc1ccc(NC(=O)CSc2n[nH]c(N)n2)c([N+](=O)[O-])c1	Bead autofluor 23423
COc1ccc2c(c1)CC(C)C/C2=N\NC(=O)c1ccco1 (stereo unspecified)	none
Cc1cc(N)c2cc(NC(=O)/C=C/c3ccccc3Cl)ccc2n1	BJeLR viability 107
O=C(Nc1ccc(Cl)cc1)C(c1ccccc1)N(CCO)CCO (stereo unspecified)	Bead autofluor 20747
O=[N+]([O-])c1ccccc1/C=N/Nc1nc(N2CCCC2)nc(N2CCCC2)n1	none
CC(O)/C=C/c1ccc2ccccc2n1 (stereo unspecified)	Bead autofluor 17160
CCCCNC(=O)c1ccc2nc(CC)c(N(CC)CCOC)n2c1	none (no result: BJeLR viability)
Cc1cccc2cc(C#N)c(NCc3ccccc3)nc12	none
CC(C)(C)C1CCc2onc(C(=O)NC3CCCC3)c2C1 (stereo unspecified)	Bead autofluor 21049
Cc1cc(N=Nc2ccccc2)c(NCC(O)C(O)C(O)CO)cc1C (stereo unspecified)	none
Cc1ccc(NS(=O)(=O)c2ccc(-c3cnc(C4CC4)o3)cc2)cc1	none
O=C(CNS(=O)(=O)c1ccc2ccccc2c1)OCC(=O)c1ccc(Br)s1	Bead autofluor 18275
CCc1ccccc1NC(=O)CN1CCC(NC(=O)COC)CC1	BoNT-A LC inh2 inconclusive, Bead autofluor 23013
Cc1nc(-c2cccnc2)sc1C(=O)Nc1ccc(Cl)cc1	none
